As usually defined, the inhibition is the relative decrease from the control value, in per cent.

Experimental findings from PubChem BioAssay AID588852 (The Scripps Research Institute Molecular Screening Center, 2011) are described below.

In all, about 360,000 compounds went through this assay and about 4,600 (1.3%) were called active. This excerpt belongs to a sample that is enriched for actives. A number with no mark means an inactive call.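 The calls were made as follows: active = percent inhibition above its own plate's cutoff, namely the mean of that plate's compound wells plus 3 SD; inactive = the rest.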

Chain of Muscarinic acetylcholine receptor M1 (Homo sapiens) (P11229 whole entry, looked up): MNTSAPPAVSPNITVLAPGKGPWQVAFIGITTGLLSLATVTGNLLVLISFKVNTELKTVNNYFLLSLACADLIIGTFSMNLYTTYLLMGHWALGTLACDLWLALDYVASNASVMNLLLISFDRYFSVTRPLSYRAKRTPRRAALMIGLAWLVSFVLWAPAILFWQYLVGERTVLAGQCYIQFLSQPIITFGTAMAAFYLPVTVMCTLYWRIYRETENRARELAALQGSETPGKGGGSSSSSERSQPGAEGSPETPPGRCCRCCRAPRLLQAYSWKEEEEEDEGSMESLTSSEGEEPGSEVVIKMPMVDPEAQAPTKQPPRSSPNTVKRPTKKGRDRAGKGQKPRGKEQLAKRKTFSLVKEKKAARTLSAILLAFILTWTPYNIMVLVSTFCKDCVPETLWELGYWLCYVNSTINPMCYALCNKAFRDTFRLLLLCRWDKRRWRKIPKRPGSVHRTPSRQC

This test has as its target Muscarinic acetylcholine receptor M1 (Homo sapiens) (UniProt P11229). The test is described as follows: human M1 muscarinic receptor antagonists, primary screen, CHO-K1 cells, Fluo-8 calcium fluorescence, 1536-well (AID 588852).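 Also: peak over basal fluorescence ratio during 140 s after agonist addition; 0% = ACh EC80 plus DMSO and 100% = DMSO alone without agonist.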 Conditions: CHO-K1 hM1, Fluo-8 calcium fluorescence, ACh EC80 antagonist; at 3 µM; active compounds read high.
For `Cc1ccc(-c2nc(C#N)c(NCCCn3ccnc3)o2)cc1`, the inhibition is -17.5%.

On to `CCC(C)NCCOCCOc1ccc(Br)cc1C` (stereo unspecified), for which the inhibition was 34.6% (active).

With `O=[N+]([O-])c1ccc(CN2CC(N3CCC(c4ccccc4)CC3)CS2(=O)=O)cc1` (stereo unspecified), the inhibition was 7.07%.

Take `O=S1(=O)CC(N2CCN(CCO)CC2)CN1C1CCCC1` (stereo unspecified): the inhibition was -4.22%.

`Cc1c(C)n(Cc2ccc(Cl)cc2)c2ccc(C(=O)NCCCN3CCOCC3)cc12`: the inhibition is 12.4%.

Take `Cc1ccc(N(Cc2cc(=O)[nH]c3ccccc23)C(=O)CCl)cc1`: the inhibition was 41.3% (active).

Turning to `COc1ccc(CC(N)c2csc(NC(=O)NC(c3ccccc3)c3ccccc3)n2)cc1` (stereo unspecified), the inhibition was -1.87%.

In the case of `CC(C)(C)CC(=O)Nc1nc(C(N)Cc2ccc(C(F)(F)F)cc2)cs1` (stereo unspecified), the inhibition was -6.85%.

As to `CC1CCCC(C)N1C(=O)COC(=O)COc1ccccc1C#N` (stereo unspecified), the inhibition is -15.1%.

For the molecule `CN(Cc1ccccc1F)c1cc2c(c3c1ccn3C)C1CCC2O1` (stereo unspecified), the inhibition was -40.5%.

On to `CN(Cc1ccc(F)cc1Cl)S(=O)(=O)c1cccs1`, for which the inhibition is -6.7%.

As for `O=C1OC(Cc2ccccc2)C(c2ccccc2)C1=O` (stereo unspecified), the inhibition was -4.64%.

As to `CCCc1nc2ccccc2c(C(=O)OCc2nnc(-c3cc(OC)c(OC)c(OC)c3)o2)c1CC`, the inhibition is 24.3% (active).

`O=C(CSc1nc2ncccc2[nH]1)Nc1ccc2c(c1)OCCO2`: the inhibition is -2.03%.

With `CCNC(=O)COC(=O)/C=C/c1c(C)nn(Cc2cccc(OC)c2)c1Cl`, the inhibition was -14.4%.

As for `COc1cc(/C=N/Nc2ccc(C)cc2)cc(Br)c1O`, the inhibition was 1.92%.

With `O=C(CCCOc1ccc(Cl)cc1Cl)NNC(=O)C1CCC1`, the inhibition is -17.9%.

As for `O=C(c1ccc(OC2CCN(C/C=C/c3ccc(F)cc3)CC2)cc1)N1CCCCC1`, the inhibition is 29.3%.

Regarding `COc1ccc(CC(=O)Nc2ccccc2NC(=O)c2ccco2)cc1OC`, the inhibition was -6.85%.

`COc1ccccc1CN1CCN(Cc2cc(OC)c(OC)cc2OC)CC1`: the inhibition was -21.9%.

For the molecule `Cn1cccc1C(=O)NNC(=O)COc1ccc(Br)cc1`, the inhibition is -13%.

For `CCSc1nsc(NC(=O)Nc2cccc(C(C)=O)c2)n1`, the inhibition was 51.1% (active).

`CCOC1=C2[C@H]([C@H]3C(=O)N(c4ccccc4)C(=O)[C@H]3C1)[C@@H](c1ccccc1)N(S(=O)(=O)c1ccc(C)cc1)[C@H]2c1ccccc1`: the inhibition was -3.55%.

In the case of `CCCc1nnc(SCC(=O)Nc2ccc(C(=O)OCC)cc2)o1`, the inhibition was 9%.

As to `CCOc1ccc(Nc2nc(Cc3nnc(SCC(=O)NC4CCCC4)n3C)cs2)cc1`, the inhibition is -22.9%.

Take `CC(C)C[C@H]1CN([C@@H](Cc2ccccc2)CN2CCC[C@@H]2CN2C(=O)C(=O)NC[C@@H]2Cc2ccc(O)cc2)C(=O)C(=O)N1CCc1ccccc1`: the inhibition was 6.28%.

`Nc1ncnc2c1ncn2[C@@H]1O[C@H](C(=O)N2CCCN(Cc3ccccc3F)CC2)[C@@H](O)[C@H]1O`: the inhibition was -21.5%.

Consider `COC(=O)c1ccc(NC(=O)CSc2nnc(C3CC3)n2C)cc1`, for which the inhibition is -9.89%.

Turning to `CCCC[C@@H]1CN=C(N)N1CCc1cc(C(F)(F)F)cc(C(F)(F)F)c1`, the inhibition is 51.9% (active).

Regarding `COCC(=O)N1CCCC(C(=O)c2ccc(C(F)(F)F)cc2)C1` (stereo unspecified), the inhibition is -12.9%.

As to `CCN1CCN(CCNC(=O)c2ccc3c(c2)NC(=O)/C(=C\c2cccc(Cl)c2)S3)CC1`, the inhibition is 3.02%.

`COc1c(C)cc(C(O)c2ncc(-c3cccc(C(F)(F)F)c3)[nH]2)cc1C` (stereo unspecified): the inhibition was -5.01%.

As for `CC(C)C(c1nnnn1C(C)(C)C)N1CCN(Cc2cccnc2)CC1` (stereo unspecified), the inhibition is -13.5%.

Regarding `COc1ccc(C(c2nnnn2C2CCCCC2)N2CCN(c3ccccc3F)CC2)cc1` (stereo unspecified), the inhibition is -2.28%.

Regarding `CCOC1CS(=O)(=O)CC1OCC` (stereo unspecified), the inhibition was -4.01%.

As for `Cc1nc(NC(=O)CCC(=O)O)sc1C(=O)N(C)C`, the inhibition was 2.74%.

Turning to `CSc1ccc(CN2C(=O)NC3(CCCCCC3)C2=O)cc1`, the inhibition is 8.79%.

For `Fc1cccc(Cc2c(-c3cccc(Cl)c3)nc3ccc(Br)cn23)c1`, the inhibition was -20.5%.

Consider `NC(=O)C1=C[C@@H](c2csc3ccccc23)C[C@@H](OCc2ccc(CO)cc2)O1`, for which the inhibition was -1.54%.

With `Cn1cncc1COC(=O)c1ccc(Cl)cc1`, the inhibition was 88.4% (active).

In the case of `COc1ccccc1C(=O)NC(CCSC)C(=O)N1CCN(C(C)=O)CC1` (stereo unspecified), the inhibition was -18.2%.

Take `CN(C)c1ccc(/C=C2\NC(=S)N(Cc3ccccc3)C2=O)cc1`: the inhibition was 68.3% (active).

Take `COC(=O)[C@]1(S(=O)(=O)c2ccccc2)C[C@@H]2ON=C(c3ccc(OC)cc3)[C@@H]2C1`: the inhibition was -7.9%.

For the molecule `Cc1ccc2cc3cc(C(=O)N4CCCCCC4)oc3nc2c1`, the inhibition is -17.6%.

With `CCCC[C@@H]1CN=C(N)N1CCCC`, the inhibition is 8.39%.

As to `C[C@@H]1CN([C@@H](C)CO)C(=O)CCCn2nncc2CO[C@H]1CN(C)Cc1ccc(C(F)(F)F)cc1`, the inhibition was -8.15%.

Take `CC(OC(=O)c1ccc(NC(=O)CC#N)cc1)C(=O)Nc1ccc(S(=O)(=O)N2CCCC2)cc1` (stereo unspecified): the inhibition is 32.6%.

In the case of `COc1ccc(C[C@H]2CN3C(=NC[C@H]3C)N2CCNC(=O)CCC2CCCCC2)cc1`, the inhibition was 38.6% (active).

`CC(=O)c1c(O)cc2n(c1=O)-c1ccc(Cl)cc1C2(C)C`: the inhibition is -13.4%.

As for `COC(=O)C1(S(=O)(=O)C2(C(=O)OC)CCCC2)CCCC1`, the inhibition was -1.25%.

In the case of `C[C@H]([C@@H](O)[C@@H](O)[C@@H](C)C(C)(C)C)[C@H]1CC[C@H]2C3CC[C@H]4C[C@H](OS(=O)(=O)O)[C@@H](OS(=O)(=O)O)C[C@]4(C)[C@H]3CC[C@]12C` (stereo partly specified), the inhibition was -9.61%.

Take `COc1ccc(CNC(=O)COC(=O)c2ccc(C)c(S(=O)(=O)N3CCOCC3)c2)cc1OC`: the inhibition was -2.56%.

Regarding `CCOc1cc(/C=N/NC(=O)c2ccc(CSc3nncn3C)cc2)ccc1OCC(=O)N1CCOCC1`, the inhibition is -1.07%.

As for `COCCCNC(=O)CN1C(=O)CSc2ccc(S(=O)(=O)N3CCOCC3)cc21`, the inhibition was -6.65%.

Regarding `COc1ccccc1C(=O)NN1C(=O)C2C3C=CC(O3)C2C1=O` (stereo unspecified), the inhibition was 1.11%.

`CC(C)c1ccc(NC(=O)Cn2ncc3ccccc32)cc1`: the inhibition was -20.8%.

In the case of `Cn1nccc1NS(=O)(=O)c1ccc(F)cc1`, the inhibition was -14.9%.

For the molecule `CN1CCC(OC(=O)COc2ccc(Cl)cc2Cl)CC1`, the inhibition is 51.8% (active).

`COc1ccc(-c2cc(C(=O)N(C)Cc3ccc(OC)c(OC)c3OC)c3ccccc3n2)cc1OC`: the inhibition was 41.5% (active).

As for `CCN(CC)S(=O)(=O)c1ccc(N(C)Cc2ccc(C(F)(F)F)cc2)nc1`, the inhibition was 61.2% (active).

Take `Cc1nn(-c2ccccc2)nc1C(=O)OCC(=O)N1CCCCC1C` (stereo unspecified): the inhibition was 3.01%.

On to `O=C(Cc1ccccc1)Nc1c(Cl)ccc2nsnc12`, for which the inhibition is -7.81%.

Take `C[N+]1(CC(O)COc2ccccc2)CCN(C(=O)c2ccc([N+](=O)[O-])cc2)CC1` (stereo unspecified): the inhibition is -2.65%.

On to `O=C(c1ccc2c(c1)N(Cc1ccc(F)cc1)C(=O)c1ccccc1S2(=O)=O)N1CCN(c2ccccn2)CC1`, for which the inhibition was -3.64%.

As for `CN(C)CCOCCOc1ccc(Cl)c2ccccc12`, the inhibition is -1.32%.

For the molecule `Cc1ccc(CC(=O)Nc2ccc(S(=O)(=O)N3CCOCC3)cc2)cc1C`, the inhibition is -11.9%.

`C#CC(CCN1CCCCC1)(OC)c1ccccc1` (stereo unspecified): the inhibition is 93.9% (active).

Consider `Cc1ccc(CN(C)C[C@@H]2OCc3cnnn3CCCC(=O)N([C@@H](C)CO)C[C@H]2C)cc1`, for which the inhibition was -6.67%.

Take `COc1ccc(-c2cc(C(=O)N(C)CC(=O)Nc3ccccc3Cl)c3ccccc3n2)cc1OC`: the inhibition was 21% (active).

In the case of `CC(=O)Nc1cccc(-c2ccnc3c2CC(C)(C(=O)NCc2ccco2)O3)c1` (stereo unspecified), the inhibition was -8.07%.

With `O=C(NCc1ccc2c(c1)OCO2)c1cc2c(s1)CS(=O)(=O)C2`, the inhibition was 4.31%.

As for `CC(=O)Nc1cccc(-c2ccnc3c2CC(C)(C(=O)NCc2ccccc2)O3)c1` (stereo unspecified), the inhibition was -11.3%.

On to `CCOc1ccc(NC(=O)c2ccc(NC(=O)COC(=O)c3ccc(NC(=O)CC#N)cc3)cc2)cc1`, for which the inhibition is 7.32%.

On to `CC12C(=O)N(n3cnnc3)C(=O)C1C1C=CC2C1` (stereo unspecified), for which the inhibition is 2.29%.

Regarding `CC(=O)c1ccc(NC(=O)CSc2nc3ccccc3c(=O)n2CCCN2CCOCC2)cc1`, the inhibition is 1.86%.

With `O=C(C1CCC1)N1CCc2cc(S(=O)(=O)NCc3cccnc3)ccc21`, the inhibition is -15.2%.

Regarding `CN1CCN(S(=O)(=O)c2cccc(C(=O)N3CCc4ccccc43)c2)CC1`, the inhibition is 6.81%.

On to `Cc1ccc2nc(NC(=O)CSc3nc(=O)n(CCCN(C)C)c4c3CCC4)sc2c1`, for which the inhibition was 8.16%.

Take `Cc1nc2c(OCc3ccc(Cl)cc3Cl)cccn2c1N(C)CC1CC1`: the inhibition was 43.8% (active).

With `Cc1cccc(N2CCN(Cc3c(C)n(C)n(-c4ccccc4)c3=O)CC2)c1C`, the inhibition is 12.1%.

Regarding `NCCCCC(C(=O)O)N(C(=O)OCc1ccccc1)C(=O)OCc1ccccc1` (stereo unspecified), the inhibition is 2.44%.

As to `Fc1ccc(-n2c(Cc3ccccc3)nnc2SCc2nc(-c3ccc(Cl)cc3)no2)cc1`, the inhibition was -1.38%.

Take `C[n+]1cccc(C(=O)O)c1`: the inhibition was -30.2%.

As for `CCNCCC(=O)N1c2ccccc2Sc2ccc(NC(=O)OCC)cc21`, the inhibition is 56% (active).

With `C[C@H]1CN([C@@H](C)CO)S(=O)(=O)c2ccc(Br)cc2O[C@H]1CN(C)C(=O)c1cnccn1`, the inhibition is -4.86%.

As to `COCCNc1nc(Nc2ccccc2Cl)c2sc(-c3ccccc3)cc2n1`, the inhibition is -5.82%.
